Source: PubChem
A selection: hits, their analogues and other compounds. The true share with any hit is near 19%.
IL-1B inflam inh – inflammasome signaling inhibition, IL-1 beta readout; 4.7% of 360,000 active; THP-1 LPS/ATP IL-1B secretion, AlphaLISA, 16 h; stronger effect = lower value; activity change, % at 57.5 µM; in the data active = activity change below about -50%; inconclusive = mostly about -30% to -49%
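Secreted IL-1B measured by AlphaLISA bead assay after 16 h compound exposure of THP-1 cells; compounds (final up to 57.5 uM) added 1 h before LPS (250 ng/mL) and ATP (1.25 mM) stimulation; lower signal means less secretion.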
DT40 TDP1 no CPT – qHTS for Inhibitors of human tyrosyl-DNA phosphodiesterase 1 (TDP1): qHTS in cells in absence of CPT; Potency, µM (series often up to 46.2 µM), most hits filed as inhibitors; DT40 Tdp1-/- hTDP1 cells, no CPT, ATP luminescence, 48 h; 15% of 420,000 active; also: nearly all actives have a fitted effect of over 55% in size
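Readout: luminescence from CellTiter-Glo after 30 min in the dark at RT. Cells: DT40 Tdp1-/- with stable hTDP1, 400/well. Exposure: compounds alone, ≥48 hr, 37 °C.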
DT40 TDP1 CPT – growth inhibition of DT40 Tdp1-/-;hTDP1 cells with camptothecin (screen for TDP1 inhibitors); chicken DT40 Tdp1-/-;hTDP1 cells + 20 nM CPT, ATP luminescence, 48 h; Potency, µM (doses to about 46.2 µM), hits mostly inhibitors; 12% of 420,000 active; AID 686979; also: nearly all actives have a fitted effect of over 55% in size
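Cell growth measured by CellTiter-Glo luminescence after a minimum 48 h, 37 C compound exposure with 20 nM CPT in Tdp1-knockout DT40 cells stably expressing hTDP1, seeded 400/well; qHTS titration format.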
HT1080NT lethal – kills 2HG-producing HT-1080-NT fibrosarcoma cells | HT-1080-NT fibrosarcoma viability, CellTiter-Glo ATP luminescence, 48 h | Potency, µM (series often up to 46.1 µM), actives largely listed as cytotoxic | 1.6% of 360,000 active | AID 686970;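 also: NT is the 2HG producing partner of a matched IDH1 knockdown line; nearly all actives have a fitted effect of over 55% in size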
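Read-out is CellTiter-Glo luminescence after 10 minutes at room temperature, following 48 hours' compound treatment of HT-1080-NT cells (750 cells/well, RPMI, 5% FBS, 37 degrees C).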
HT1080 IDH1KD tx – toxicity to HT-1080 IDH1 knockdown cells (counter line). HT-1080 IDH1 knockdown viability, ATP luminescence, 48 h. Potency, µM (titrated, usually from 46.1 µM), hits mostly cytotoxic. 2% of 360,000 active. AID 686971
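Using the IDH1-knockdown HT-1080 line run in the same batch and compound series as the NT line, viability after 48 h at 37 °C was determined by CellTiter-Glo luminescence and expressed as % activity.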
Hits are given with their value; 0 = inactive; ? = inconclusive; - = no result shown; [ ] = remark or other dose. Unless noted, calls follow the shape of the dose curve; as a rule, active = well fitted curve in the direction sought with a large enough effect; inconclusive = small, poorly fitted or top-dose-only effect, or another doubt; inactive = no such curve, though single readings can be large; an effect the other way counts as inactive or inconclusive.

SMILES	IL-1B inflam inh	DT40 TDP1 no CPT	DT40 TDP1 CPT	HT1080NT lethal	HT1080 IDH1KD tx
C=CCC[C@@H](Cc1ccc(F)cc1)C(=O)OCCNC(=O)[C@@H](CC=C)CC(=O)N[C@@H](CO)Cc1ccccc1	0	0	?	0	0
COC(=O)c1ccccc1NC(=O)c1cc2c(-c3ccc(OC)c(OC)c3)nn(C)c2s1	-	0	0	-	-
CCc1nc2c(s1)CCc1onc(-c3ccc(Cl)cc3)c1-2	0	0	0	0	0
COc1ccc(C(=O)NNC(=S)NC(=O)c2ccc(OC)cc2)cc1	0	?	16µM	?	?
CCn1c(=O)cc(SCC(=O)Nc2cc(OC)c(OC)c(OC)c2)c2ccccc21	0	?	23µM	0	0
CC(OC(=O)c1ccccc1NS(=O)(=O)c1cccc(C(F)(F)F)c1)C(=O)N(C)Cc1ccccc1 (configuration not stated)	0	23.1µM	?	0	0
Cc1ccc(C(=O)N2CCN(c3ncccn3)CC2)cc1	0	0	0	0	0
COc1ccc(C(=O)NCCc2nnc3ccc(SCC(=O)N4CCOCC4)nn23)cc1	0	0	0	0	0
CN1CCN(C(=O)CN(c2cccc(Br)c2)S(=O)(=O)c2ccccc2)CC1	0	0	0	0	0
COc1ccc(NC(=O)CSc2nnc(NC(=O)Nc3ccc(OC)cc3)s2)cc1	-	0	0	-	-
CC(=O)Nc1ccc(NC(=O)C2CCC(N3C(=O)C4C5C=CC(C6CC56)C4C3=O)CC2)cc1 (configuration not stated)	0	0	0	0	0
COc1ccccc1Cc1c(-c2ccc(C#N)cc2)nc2c(C)cc(Br)cn12	0	?	?	0	0
Cc1ccc(NC2=C(NCCO)C(=O)c3ccccc3C2=O)cc1	0	?	13µM	?	?
CCC(C)c1ccc(NC(=O)C2CCCN(c3ncccn3)C2)cc1 (configuration not stated)	0	18µM	21µM	?	?
COc1cc(NC(=O)c2noc(C)c2[N+](=O)[O-])c(OC)cc1Cl	0	6.51µM	14.6µM	0	0
Cn1c(=O)c2c(nc(Oc3cccc(Br)c3)n2C)n(C)c1=O	0	0	0	0	0
CC(C)C(=O)Nc1ccc(C(=O)CSc2nnc(C3CC3)n2C2CC2)cc1	0	0	0	0	0
Cc1ccc2nc(NC(=O)CSc3ncc(C(=O)Nc4ccc(F)cc4)c(=O)n3C)sc2c1	-	0	0	-	-
NC(=O)CC(NC(=O)c1ccccc1)c1ccc(NC2CCCC2)c([N+](=O)[O-])c1 (configuration not stated)	0	18µM	4.6µM	0	0
COc1cc(C)c(Cl)cc1S(=O)(=O)N1CCSC1	0	0	0	0	0
CCOc1ccc(CCNC(=O)c2cc(S(=O)(=O)N3CCOCC3)ccc2C)cc1OCC	0	?	0	0	0
CC(C)OCC(O)CN1CCC(Cc2ccccc2)CC1 (configuration not stated)	0	0	0	0	0
COc1ccc(-n2ncc3c2ncn2nc(COc4ccc(Cl)cc4)nc32)cc1	-	0	0	-	-
Clc1ccc(-c2ccc(CNCc3ccccn3)o2)cc1	0	?	?	0	0
Cc1ccc(-n2ncc3c(=O)n(CC(=O)NCc4ccco4)cnc32)cc1	0	23µM	?	0	0
SMILES	IL-1B inflam inh	DT40 TDP1 no CPT	DT40 TDP1 CPT	HT1080NT lethal	HT1080 IDH1KD tx
CC(C)C(CCNCc1ccccn1)c1ccc(Cl)cc1 (configuration not stated)	-	13µM	?	0	?
COc1ccc(C2c3ccc4ccccc4c3Oc3ncn(CCCO)c(=N)c32)cc1OC (configuration not stated)	-55	21µM	?	7.3µM	5.2µM
Fc1ccc(-c2cc3nc(-c4ccccc4)cc(N4CCN(CCN5CCOCC5)CC4)n3n2)cc1	-74	7.3µM	12µM	0	0
CN(C)c1ncc2nc(CCc3ccccc3)c(=O)n(Cc3cccs3)c2n1	-	16.4µM	?	-	-
CC(OC(=O)/C=C/c1ccc2ccccc2n1)C(=O)N(C)c1ccccc1 (configuration not stated)	0	?	?	0	0
Cc1cccc(C)c1NC(=O)c1cnn(-c2ccccc2)c1C	-62	0	0	0	0
O=C(O)C1=CC(=C(c2ccc(O)c(C(=O)O)c2)c2ccc(O)c(C(=O)O)c2)C=CC1=O	-	0	0	0	0
COc1ccc(Nc2ncc(C(=O)N3CCN(Cc4ccccc4)CC3)c3ccccc23)cc1	-97	?	18µM	0	0
COc1ccc(OCC(=O)N/N=C/c2ccc(OC)c(OC)c2C(=O)O)cc1	0	0	0	0	0
COC(=O)[C@]1(C)CCC[C@@]2(C)C3CC[C@@]4(C)C[C@]3(CCC21)CC(=O)N4C (some centres not stated)	0	?	?	0	0
O=C(Nc1cc(Cl)ccc1O)c1cc(-c2ccc3c(c2)OCO3)on1	-	0	0	-	-
[N-]=[N+]=NC[C@H](Cc1ccccc1)N1CC[C@@H](NC(=O)OCc2ccccc2)CCC1=O	0	16µM	?	0	0
OC(c1cc(-c2cccc(Cl)c2)nc2ccccc12)C1CCCCN1 (configuration not stated)	-101	2.6µM	16µM	4.1µM	2.9µM
Cc1cc(C)c(NC(=O)Cn2c([N+](=O)[O-])cnc2C)c(C)c1	0	0	0	0	0
CCC(C)Nc1nc(-c2ccccn2)nc2ccccc12 (configuration not stated)	0	3.7µM	4.1µM	?	?
O=C(Nc1ccc([N+](=O)[O-])cc1)Nc1ccc(OC(F)F)c(Cl)c1	-89	1.6µM	2.3µM	?	?
O=C(c1ccc(COc2ccccc2Br)cc1)N1CCCCCC1	0	16µM	?	0	0
CCCCn1cc(S(=O)(=O)c2ccc(C)cc2)c(=O)c2cc(F)c(N3CCCCC3)cc21	-	13µM	18µM	-	-
COC(=O)[C@@]12CCCCN1[C@H](c1ccc(SC3CCCCC3)cc1)[C@@H]1C(=O)N(C)C(=O)[C@@H]12	0	?	?	0	0
COc1ccc(NC(=O)C2(C)Cc3c(-c4cccc(C(N)=O)c4)ccnc3O2)cc1OC (configuration not stated)	0	?	?	0	0
O=C(N/N=C/c1ccc([N+](=O)[O-])o1)C1CC1	0	23µM	7.3µM	0	?
Cn1c(C(=O)N2CCN(c3ccc(F)cc3)CC2)cc2ccccc21	0	?	0	0	0
Cc1cc(C)nc(NC(N)=NCCc2c[nH]c3ccccc23)n1	-95	9.2µM	21µM	0	?
Cc1ccc(S(=O)(=O)N2CCN(c3ccc([N+](=O)[O-])c(Sc4nncn4C)c3)CC2)cc1	0	?	?	0	0
N=c1c(-c2nc3ccccc3[nH]2)cc(C(=O)c2cccs2)nn1-c1ccccc1	0	23.1µM	29.1µM	0	0
COc1cc(C(=O)Nc2cccc(NC(=O)c3ccccc3)c2)cc(OC)c1OC	?	0	?	0	0
CNc1nc(NCCCN2CCCC2=O)c2sccc2n1	0	0	0	0	0
